Records with an inconclusive call do not appear. The source made the active and inactive calls. How the source made its calls, unless noted: active means hit-call score of the fitted dose curve at least 0.9, where 1 is the maximum; inactive means score below 0.9.
Tests used:
[1] = ATG_PBREM_CIS: Attagene CIS-FACTORIAL HepG2 Assay for human Phenobarbital-responsive Enhancer Module (PBREM) (AID 2282955); settings: HepG2 PBREM cis-reporter, Attagene multiplexed transcription; actives raise or lower the signal
Outline: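 After a 24 h incubation with test chemical, transfected HepG2 cells yield total RNA; reporter-specific RT-PCR products are fluorescently labelled, HpaI-digested and resolved by capillary electrophoresis against ROX size standards.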

[2] = molecular target: Paired box protein Pax-6 (Homo sapiens) (UniProt P26367); test: ATG_Pax6_CIS: Attagene CIS-FACTORIAL HepG2 Assay for human Paired Box 6 (PAX6) (AID 2282956); settings: HepG2 CIS-FACTORIAL PAX6 reporter transcription, RNA readout; actives raise or lower the signal
Outline: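 HepG2 cells transiently transfected with cis-promoter-driven multiplexed reporter units sensing endogenous transcription factor activity; 24 h chemical exposure. Reporter mRNA quantified by RT-PCR, 6-FAM labelling, HpaI digestion and capillary electrophoresis; bidirectional fit versus DMSO baseline.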

[3] = ATG_PXRE_CIS: Attagene CIS-FACTORIAL HepG2 Assay for human Pregnane X Receptor Element (PXRE) (AID 2282957); settings: HepG2 Attagene CIS-FACTORIAL PXRE reporter, mRNA; actives raise or lower the signal
Outline: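 HepG2 cells transiently transfected with cis-element-driven multiplexed reporter units; after 24 h chemical exposure, reporter mRNA measured by RT-PCR, 6-FAM labelling, HpaI digestion and capillary electrophoresis. Bidirectional fitting relative to DMSO.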

[4] = ATG_PPRE_CIS: Attagene CIS-FACTORIAL HepG2 Assay for human Peroxisome Proliferator-activated Response Element (PPRE) (AID 2282958); settings: HepG2 PPRE cis-element reporter, Attagene transcription factor profiling; actives raise or lower the signal
Outline: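 Multiplexed reporter transcription units under cis-regulatory promoters were transfected into HepG2 cells to capture endogenous factor activity. A 24 h incubation preceded RNA isolation and fluorescent RT-PCR fragment analysis.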

[5] = ATG_Sox_CIS: Attagene CIS-FACTORIAL HepG2 Assay for human SRY-box transcription factor (SOX) (AID 2282960); settings: HepG2 Attagene cis-factorial SOX reporter, mRNA; actives raise or lower the signal
Outline: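 After 24 h of chemical treatment, transfected HepG2 reporter cells are lysed for total RNA. Transcript levels come from RT-PCR with labelled primer extension and capillary electrophoresis, analysed bidirectionally versus DMSO.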

[6] = molecular target: Transcription factor Sp1 (Homo sapiens) (UniProt P08047); test: ATG_Sp1_CIS: Attagene CIS-FACTORIAL HepG2 Assay for human Specificity Protein 1 (Sp1) (AID 2282961); settings: HepG2 Sp1 cis-reporter transcription, actives raise or lower the signal
Outline: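 Sp1-driven reporter mRNA, read as capillary electrophoresis fluorescence after RT-PCR, in transiently transfected HepG2 cells dosed for 24 h; signal change in either direction relative to DMSO.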

[7] = ATG_SREBP_CIS: Attagene CIS-FACTORIAL HepG2 Assay for human Sterol Regulatory Element Binding (SREBP) (AID 2282962); settings: HepG2 Attagene cis-factorial SREBP reporter, mRNA; actives raise or lower the signal
Outline: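 HepG2 cells transiently transfected with multiplexed cis-promoter reporter units sensing endogenous transcription factors; reporter mRNA measured 24 h after dosing by RT-PCR, 6-FAM labeling, HpaI digestion and capillary electrophoresis. Bidirectional fit versus DMSO.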

[8] = molecular target: Signal transducer and activator of transcription 3 (Homo sapiens) (UniProt P40763); test: ATG_STAT3_CIS: Attagene CIS-FACTORIAL HepG2 Assay for human Signal Transducer and Activator of Transcription 3 (STAT3) (AID 2282963); settings: HepG2, Attagene cis-factorial STAT3 reporter transcription; actives raise or lower the signal
Outline: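 Endogenous STAT3-responsive cis-element activity was read in transiently transfected HepG2 cells after 24 h treatment. Reporter transcripts were quantified via RT-PCR and capillary electrophoresis, with DMSO as negative control and bidirectional curve fitting.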

[9] = ATG_TA_CIS: Attagene CIS-FACTORIAL HepG2 Assay for human TA Basal Promoter (AID 2282964); settings: HepG2 Attagene CIS-factorial TA basal promoter reporter; actives raise or lower the signal
Outline: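 Transient MRTU transfection of HepG2 preceded 24 h compound exposure. Reporter mRNA levels were then read by RT-PCR with capillary electrophoresis, and this background-control endpoint was fitted bidirectionally to DMSO.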

[10] = ATG_TCF_b_cat_CIS: Attagene CIS-FACTORIAL HepG2 Assay for human T-Cell-Factor with beta-catenin (TCF/b-cat) (AID 2282965); settings: HepG2 TCF/beta-catenin cis-reporter transcription, actives raise or lower the signal
Outline: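 Measured: reporter mRNA in HepG2 transiently transfected with cis-promoter reporter units, 24 h after chemical addition. Fitting was bidirectional, DMSO as negative control.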

[11] = ATG_TAL_CIS: Attagene CIS-FACTORIAL HepG2 Assay for human TAL Basal Promoter (AID 2282966); settings: HepG2 Attagene cis-factorial TAL promoter reporter; actives raise or lower the signal;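 further: background control endpoint measuring basal TAL promoter reporter mRNA not a specific factor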
Outline: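 HepG2 cells transiently transfected with multiplexed cis-promoter reporter units, dosed 24 h. Reporter mRNA quantified by RT-PCR, 6-FAM labelling, HpaI digestion and capillary electrophoresis; TAL basal promoter serves as background control, fitted bidirectionally versus DMSO.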

[12] = ATG_TGFb_CIS: Attagene CIS-FACTORIAL HepG2 Assay for human Transforming Growth Factor (TGF) (AID 2282967); settings: HepG2 Attagene CIS TGFb reporter, mRNA transcription; actives raise or lower the signal
Outline: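 After a 24-hour incubation with compound, transfected HepG2 cells were lysed for RNA; reporter cDNA was amplified, fluorescently end-labeled and separated by CE. DMSO served as baseline for bidirectional fits.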

[13] = molecular target: Nuclear receptor subfamily 1 group I member 3 (Homo sapiens) (UniProt Q14994); test: ATG_CAR_TRANS: Attagene TRANS-FACTORIAL HepG2 Assay for human Constitutive Androstane Receptor (CAR) (AID 2282969; active means hit-call score of the fitted dose curve at least 0.9, where 1 is the maximum;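 further: activators raise reporter mRNA above DMSO so AC50 marks induction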); settings: HepG2 Attagene TRANS-FACTORIAL CAR reporter
Outline: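 Readout is reporter mRNA induction, quantified by fluorescent primer extension and capillary electrophoresis after RT-PCR. Cells were HepG2 transiently carrying chimeric NR-Gal4 constructs with GAL4-UAS reporters, treated for 24 h; activity scored upward from DMSO.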

[14] = molecular target: Estrogen receptor (Homo sapiens) (UniProt P03372); test: ATG_ERa_TRANS: Attagene TRANS-FACTORIAL HepG2 Assay for human Estrogen Receptor alpha (ERa) (AID 2282970; active means hit-call score of the fitted dose curve at least 0.9, where 1 is the maximum); settings: HepG2 Attagene TRANS ERa GAL4 reporter, mRNA
Outline: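 HepG2 cells transiently transfected with multiplexed GAL4-UAS reporter units read out chimeric NR-Gal4 activity. After 24 h compound exposure, reporter mRNA was quantified by RT-PCR, 6-FAM labeling, HpaI digestion and capillary electrophoresis, relative to DMSO.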

[15] = molecular target: X-box-binding protein 1 (Homo sapiens) (UniProt P17861); test: ATG_Xbp1_CIS: Attagene CIS-FACTORIAL HepG2 Assay for human X-box Binding Protein 1 (XBP1) (AID 2282972); settings: HepG2 XBP1 cis-element reporter, Attagene multiplex; actives raise or lower the signal
Outline: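 HepG2 cells transiently transfected with multiple cis-element reporter units report endogenous TF activity; 24 h exposure, then reporter mRNA measured by RT-PCR, 6-FAM labelling, HpaI digestion and capillary electrophoresis. Bidirectional fitting versus DMSO.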

[16] = ATG_GAL4_TRANS: Attagene TRANS-FACTORIAL HepG2 Assay for GAL4 (Internal Marker) (AID 2282976; active means hit-call score of the fitted dose curve at least 0.9, where 1 is the maximum); settings: HepG2 Attagene TRANS GAL4 internal marker reporter
Outline: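 Background-control readout: GAL4-UAS reporter transcript in transiently transfected HepG2 cells after 24 h compound exposure. Measured by RT-PCR, 6-FAM primer extension, HpaI digest and capillary electrophoresis; gain-of-signal fit versus DMSO.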

[17] = ATG_VDRE_CIS: Attagene CIS-FACTORIAL HepG2 Assay for human Vitamin D Receptor Element (VDRE) (AID 2282968); settings: HepG2 VDRE cis-reporter transcription, actives raise or lower the signal
Outline: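 Reporter mRNA induction, quantified by capillary electrophoresis of fluorescently labelled RT-PCR products, was read 24 h after dosing HepG2 cells carrying transiently transfected cis-regulated reporter units; gain or loss relative to DMSO.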

[18] = molecular target: Steroid hormone receptor ERR1 (Homo sapiens) (UniProt P11474); test: ATG_ERRa_TRANS: Attagene TRANS-FACTORIAL HepG2 Assay for human Estrogen-Related Receptor alpha (ERRa) (AID 2282971; active means hit-call score of the fitted dose curve at least 0.9, where 1 is the maximum); settings: HepG2 Attagene TRANS reporter, ERRa transactivation
Outline: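 HepG2 cells transiently transfected with GAL4-UAS reporter units and chimeric NR-Gal4 constructs; after 24 hour compound incubation, reporter mRNA quantified by RT-PCR, fluorescent labelling and capillary electrophoresis, gain of signal versus DMSO.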

[19] = ATG_RORE_CIS: Attagene CIS-FACTORIAL HepG2 Assay for human RAR-related Orphan Receptor Element (RORE) (AID 2282959); settings: HepG2 Attagene cis-factorial RORE reporter, mRNA; actives raise or lower the signal
Outline: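 Fluorescence intensity of reporter-specific cDNA fragments, separated by capillary electrophoresis, gives the signal. Source: HepG2 liver cells transiently transfected with cis-element reporters and exposed 24 h; DMSO-normalized bidirectional fit.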

[20] = ATG_M_19_TRANS: Attagene TRANS-FACTORIAL HepG2 Assay for M19 Transcription Factor (Internal Marker) (AID 2282974; active means hit-call score of the fitted dose curve at least 0.9, where 1 is the maximum); settings: HepG2 Attagene TRANS-FACTORIAL M19 internal marker reporter
Outline: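 Measured here: internal-marker reporter transcript from HepG2 cells transfected with MRTUs, harvested at 24 h. cDNA PCR products were 6-FAM labelled by primer extension, cut with HpaI for 2 h at 37 C, and resolved by CE.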

Measured: AC50

Sequence of Estrogen receptor (Homo sapiens) (P03372 whole entry, looked up, the tested form may be a part): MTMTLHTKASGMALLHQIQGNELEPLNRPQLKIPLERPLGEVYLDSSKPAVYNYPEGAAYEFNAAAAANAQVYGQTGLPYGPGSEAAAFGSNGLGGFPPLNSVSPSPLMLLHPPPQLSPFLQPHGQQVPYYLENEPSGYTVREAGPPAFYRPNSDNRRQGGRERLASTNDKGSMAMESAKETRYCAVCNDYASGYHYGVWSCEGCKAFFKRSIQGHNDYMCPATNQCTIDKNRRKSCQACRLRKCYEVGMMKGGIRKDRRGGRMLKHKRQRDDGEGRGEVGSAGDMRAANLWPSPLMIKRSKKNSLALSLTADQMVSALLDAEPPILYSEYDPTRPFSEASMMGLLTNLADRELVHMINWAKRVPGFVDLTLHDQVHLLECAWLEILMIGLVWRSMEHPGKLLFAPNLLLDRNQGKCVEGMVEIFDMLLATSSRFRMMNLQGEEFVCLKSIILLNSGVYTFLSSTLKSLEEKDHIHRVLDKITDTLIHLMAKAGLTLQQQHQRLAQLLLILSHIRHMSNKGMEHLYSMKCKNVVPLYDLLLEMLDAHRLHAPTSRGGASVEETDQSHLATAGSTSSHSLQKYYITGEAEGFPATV
Sequence of Signal transducer and activator of transcription 3 (Homo sapiens) (P40763 whole entry, looked up): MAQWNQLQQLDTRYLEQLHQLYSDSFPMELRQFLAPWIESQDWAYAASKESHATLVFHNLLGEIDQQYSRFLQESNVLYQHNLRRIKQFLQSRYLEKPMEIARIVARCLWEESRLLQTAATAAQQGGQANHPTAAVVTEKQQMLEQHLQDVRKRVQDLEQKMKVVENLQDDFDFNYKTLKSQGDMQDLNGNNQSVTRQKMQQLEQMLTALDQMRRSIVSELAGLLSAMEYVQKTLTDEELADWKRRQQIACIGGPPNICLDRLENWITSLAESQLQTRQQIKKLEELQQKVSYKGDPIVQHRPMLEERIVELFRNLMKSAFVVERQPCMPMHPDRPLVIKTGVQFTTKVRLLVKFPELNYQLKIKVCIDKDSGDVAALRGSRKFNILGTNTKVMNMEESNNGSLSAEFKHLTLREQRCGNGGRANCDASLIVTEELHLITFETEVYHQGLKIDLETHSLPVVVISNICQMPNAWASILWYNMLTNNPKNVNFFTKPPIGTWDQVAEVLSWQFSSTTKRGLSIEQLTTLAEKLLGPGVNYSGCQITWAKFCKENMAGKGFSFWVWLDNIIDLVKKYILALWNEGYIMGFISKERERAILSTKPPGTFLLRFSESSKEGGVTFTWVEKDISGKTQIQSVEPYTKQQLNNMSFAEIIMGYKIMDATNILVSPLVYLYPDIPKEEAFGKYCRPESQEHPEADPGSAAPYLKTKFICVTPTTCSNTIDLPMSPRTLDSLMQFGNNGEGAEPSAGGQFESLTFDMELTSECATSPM
Sequence of Transcription factor Sp1 (Homo sapiens) (P08047 whole entry, looked up): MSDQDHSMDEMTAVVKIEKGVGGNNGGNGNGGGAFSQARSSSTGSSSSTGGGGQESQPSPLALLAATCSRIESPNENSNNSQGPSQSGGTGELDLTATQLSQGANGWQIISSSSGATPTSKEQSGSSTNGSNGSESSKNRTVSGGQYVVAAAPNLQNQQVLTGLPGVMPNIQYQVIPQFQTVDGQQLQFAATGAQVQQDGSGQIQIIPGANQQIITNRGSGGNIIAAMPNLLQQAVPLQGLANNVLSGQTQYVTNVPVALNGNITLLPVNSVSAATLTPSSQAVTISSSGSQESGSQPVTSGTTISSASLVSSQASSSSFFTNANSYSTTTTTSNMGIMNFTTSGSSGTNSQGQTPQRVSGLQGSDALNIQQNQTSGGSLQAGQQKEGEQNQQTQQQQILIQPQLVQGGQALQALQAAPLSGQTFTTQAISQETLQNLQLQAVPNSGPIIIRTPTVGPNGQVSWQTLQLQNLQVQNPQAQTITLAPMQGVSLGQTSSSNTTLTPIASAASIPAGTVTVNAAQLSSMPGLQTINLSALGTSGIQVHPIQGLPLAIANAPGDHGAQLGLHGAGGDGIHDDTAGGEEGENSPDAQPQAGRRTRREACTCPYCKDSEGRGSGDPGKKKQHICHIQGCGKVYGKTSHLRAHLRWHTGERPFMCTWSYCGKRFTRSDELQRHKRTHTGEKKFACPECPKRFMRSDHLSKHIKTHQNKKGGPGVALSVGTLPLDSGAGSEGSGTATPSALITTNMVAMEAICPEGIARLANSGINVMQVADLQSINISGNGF
Sequence of Paired box protein Pax-6 (Homo sapiens) (P26367 whole entry, looked up): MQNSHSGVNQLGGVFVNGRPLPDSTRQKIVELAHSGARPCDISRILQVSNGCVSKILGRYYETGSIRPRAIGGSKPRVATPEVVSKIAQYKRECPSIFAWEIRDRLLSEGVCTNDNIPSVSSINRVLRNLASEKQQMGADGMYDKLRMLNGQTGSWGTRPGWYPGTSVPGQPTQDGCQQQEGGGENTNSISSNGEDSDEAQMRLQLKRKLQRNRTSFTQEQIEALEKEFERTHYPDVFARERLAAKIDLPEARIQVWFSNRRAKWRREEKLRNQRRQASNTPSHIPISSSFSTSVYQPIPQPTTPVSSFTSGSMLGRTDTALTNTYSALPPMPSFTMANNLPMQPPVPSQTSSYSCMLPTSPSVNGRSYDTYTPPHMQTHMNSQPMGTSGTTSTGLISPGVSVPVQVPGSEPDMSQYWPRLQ
Sequence of X-box-binding protein 1 (Homo sapiens) (P17861 whole entry, looked up): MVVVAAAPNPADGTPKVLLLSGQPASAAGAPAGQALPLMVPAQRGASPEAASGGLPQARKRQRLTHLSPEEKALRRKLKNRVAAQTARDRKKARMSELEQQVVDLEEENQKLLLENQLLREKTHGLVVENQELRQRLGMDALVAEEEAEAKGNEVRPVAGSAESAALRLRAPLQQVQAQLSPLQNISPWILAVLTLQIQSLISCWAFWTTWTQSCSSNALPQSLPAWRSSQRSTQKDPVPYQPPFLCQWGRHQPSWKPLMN
Sequence of Nuclear receptor subfamily 1 group I member 3 (Homo sapiens) (Q14994 whole entry, looked up, the tested form may be a part): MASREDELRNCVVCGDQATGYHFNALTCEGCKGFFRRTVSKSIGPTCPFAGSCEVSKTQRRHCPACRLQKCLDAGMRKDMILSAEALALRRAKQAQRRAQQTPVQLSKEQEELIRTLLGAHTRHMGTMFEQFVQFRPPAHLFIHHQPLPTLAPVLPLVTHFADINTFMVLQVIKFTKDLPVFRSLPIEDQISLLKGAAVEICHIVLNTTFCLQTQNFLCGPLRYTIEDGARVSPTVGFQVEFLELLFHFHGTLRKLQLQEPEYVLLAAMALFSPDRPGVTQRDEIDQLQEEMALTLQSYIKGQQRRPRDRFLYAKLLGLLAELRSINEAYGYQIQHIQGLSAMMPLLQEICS
Sequence of Steroid hormone receptor ERR1 (Homo sapiens) (P11474 whole entry, looked up, the tested form may be a part): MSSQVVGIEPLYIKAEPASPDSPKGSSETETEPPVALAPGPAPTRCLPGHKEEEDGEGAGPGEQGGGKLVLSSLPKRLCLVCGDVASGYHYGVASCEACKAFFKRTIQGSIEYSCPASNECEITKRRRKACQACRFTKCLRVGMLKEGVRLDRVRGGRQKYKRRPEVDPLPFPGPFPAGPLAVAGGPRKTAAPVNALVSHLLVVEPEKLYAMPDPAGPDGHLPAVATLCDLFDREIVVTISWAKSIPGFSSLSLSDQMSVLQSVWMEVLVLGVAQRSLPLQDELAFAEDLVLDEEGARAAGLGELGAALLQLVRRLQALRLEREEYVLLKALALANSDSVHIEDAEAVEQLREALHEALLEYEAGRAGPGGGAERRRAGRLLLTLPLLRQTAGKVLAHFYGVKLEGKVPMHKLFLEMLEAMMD

COC(=O)c1cccc(C(=O)OC)c1
inactive: [1] | [2] | [3] | [4] | [5] | [6] | [7] | [8] | [9] | [10] | [11] | [12] | [13] | [14] | [15] | [16]

CCOC(=O)C(=O)OCC
inactive: [1] | [2] | [3] | [4] | [5] | [6] | [7] | [8] | [9] | [10] | [11] | [17] | [18] | [16]

Cc1cc(O)c2c(c1)C(=O)c1cc(O)cc(O)c1C2=O
active: [1] 14.9 µM | [6] 8.81 µM
inactive: [2] | [3] | [19] | [5] | [7] | [8] | [9] | [10] | [11] | [12] | [13] | [18]

S=c1[nH][nH]c(=S)s1
inactive: [1] | [2] | [3] | [19] | [5] | [6] | [7] | [8] | [9] | [10] | [11] | [12] | [17] | [16]

C=CC(C)CCCC(C)(C)O (stereo not drawn)
inactive: [1] | [2] | [3] | [19] | [5] | [6] | [7] | [8] | [9] | [10] | [11] | [12] | [17] | [13] | [15]

NC(=O)c1cccnc1
active: [3] 32.3 µM
inactive: [1] | [2] | [19] | [5] | [6] | [7] | [8] | [9] | [10] | [11] | [12] | [17] | [14] | [15] | [16]

CCCCCCCCCCCCS
inactive: [1] | [2] | [19] | [5] | [6] | [8] | [9] | [10] | [11] | [12] | [13] | [14] | [15] | [16]
active: [3] 33.4 µM | [7] 33.4 µM | [17] 42.5 µM

O=c1cc(-c2ccc(O)cc2)oc2cc(O)cc(O)c12
inactive: [1] | [5] | [6] | [7] | [8] | [9] | [10] | [11] | [12] | [13] | [20]
active: [2] 21.7 µM | [3] 14 µM | [4] 26.7 µM | [15] 16.2 µM

CCCCN(CCO)CCO
inactive: [1] | [2] | [3] | [19] | [5] | [6] | [7] | [8] | [9] | [10] | [11] | [12] | [17] | [14] | [15]

CCOC(=O)CC1(C)OCC(C)O1 (stereo not drawn)
inactive: [1] | [2] | [3] | [4] | [5] | [6] | [7] | [8] | [9] | [10] | [11] | [12] | [13] | [14] | [16]

CCCCCCCCCCOC(=O)c1ccccc1C(=O)OCCCCCCCC
inactive: [1] | [2] | [19] | [5] | [6] | [7] | [8] | [9] | [10] | [11] | [12] | [17] | [13] | [15] | [16]
active: [3] 3.87 µM

CCNC(=S)NCC
inactive: [1] | [2] | [3] | [19] | [5] | [6] | [7] | [8] | [9] | [10] | [11] | [17] | [13] | [15]

CCCc1ccc(N)cc1
inactive: [1] | [2] | [3] | [4] | [5] | [6] | [7] | [8] | [9] | [10] | [12] | [17] | [14] | [15] | [20] | [16]

CCCCCCOC(C)=O
inactive: [1] | [2] | [3] | [4] | [5] | [6] | [7] | [8] | [9] | [10] | [11] | [12] | [17] | [14] | [15] | [16]
